Assay results from PMC5540273 (PLoS ONE, 2017).

Tests used:
Settings in all cases: concentration: 1 μM, replicates: in singlicate; n = 1
[1] = test system: GRK7
[2] = test system: GSK3A
[3] = test system: GSK3B
[4] = test system: T1, HASPIN
T1 construct: gene GSG2

[5] = test system: HCK
[6] = test system: HIPK1
[7] = test system: HIPK2
[8] = test system: HIPK3
[9] = test system: HIPK4
[10] = test system: HPK1
[11] = test system: HUNK
[12] = test system: ICK
[13] = test system: IGF1R
[14] = test system: T2, IKK-alpha
T2 construct: gene CHUK

[15] = test system: T3, IKK-beta
T3 construct: gene IKBKB

[16] = test system: T4, IKK-epsilon
T4 construct: gene IKBKE

[17] = test system: INSRR
[18] = test system: INSR
[19] = test system: IRAK1
[20] = test system: IRAK3
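Also: KINOMEscan kinase panel screen.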

## Cc1ccccc1-n1cnc2c(N)ncnc21 [SKF-97510]
[1]
  %Inh: 0%
[2]
  %Inh: 1%
[3]
  %Inh: 0%
[4]
  %Inh: 0%
[5]
  %Inh: 0%
[6]
  %Inh: 0%
[7]
  %Inh: 0%
[8]
  %Inh: 0%
[9]
  %Inh: 0%
[10]
  %Inh: 0%
[11]
  %Inh: 1%
[12]
  %Inh: 0%
[13]
  %Inh: 0%
[14]
  %Inh: 0%
[15]
  %Inh: 0%
[16]
  %Inh: 0%
[17]
  %Inh: 0%
[18]
  %Inh: 0%
[19]
  %Inh: 0%
[20]
  %Inh: 0%

## Nc1ncnc2[nH]c(-c3ccccc3)nc12 [AH5015]
[1]
  %Inh: 0%
[2]
  %Inh: 21%
[3]
  %Inh: 23%
[4]
  %Inh: 59%
[5]
  %Inh: 0%
[6]
  %Inh: 19%
[7]
  %Inh: 0%
[8]
  %Inh: 39%
[9]
  %Inh: 21%
[10]
  %Inh: 39%
[11]
  %Inh: 0%
[12]
  %Inh: 0%
[13]
  %Inh: 3%
[14]
  %Inh: 42%
[15]
  %Inh: 55%
[16]
  %Inh: 0%
[17]
  %Inh: 19%
[18]
  %Inh: 0%
[19]
  %Inh: 0%
[20]
  %Inh: 0%

## COc1cccc(NC(=O)NC2CCN(c3ccnc(Nc4ccc(F)cc4)n3)C2)c1 (stereo not shown) [GSK1379721]
[1]
  %Inh: 0%
[2]
  %Inh: 21%
[3]
  %Inh: 10%
[4]
  %Inh: 0%
[5]
  %Inh: 0%
[6]
  %Inh: 0%
[7]
  %Inh: 0%
[8]
  %Inh: 7%
[9]
  %Inh: 0%
[10]
  %Inh: 59%
[11]
  %Inh: 13%
[12]
  %Inh: 25%
[13]
  %Inh: 0%
[14]
  %Inh: 0%
[15]
  %Inh: 0%
[16]
  %Inh: 15%
[17]
  %Inh: 0%
[18]
  %Inh: 14%
[19]
  %Inh: 12%
[20]
  %Inh: 0%

## Nc1nc(-c2nccs2)c(-c2ccnc3ccccc23)s1 [GW693542]
[1]
  %Inh: 0%
[2]
  %Inh: 5%
[3]
  %Inh: 14%
[4]
  %Inh: 0%
[5]
  %Inh: 0%
[6]
  %Inh: 3%
[7]
  %Inh: 0%
[8]
  %Inh: 21%
[9]
  %Inh: 0%
[10]
  %Inh: 30%
[11]
  %Inh: 23%
[12]
  %Inh: 0%
[13]
  %Inh: 10%
[14]
  %Inh: 0%
[15]
  %Inh: 9%
[16]
  %Inh: 31%
[17]
  %Inh: 0%
[18]
  %Inh: 0%
[19]
  %Inh: 18%
[20]
  %Inh: 7%

## CC(C)(C)c1ccc(C(=O)Nc2cn3cc(Cl)ccc3n2)cc1
[1]
  %Inh: 0%
[2]
  %Inh: 3%
[3]
  %Inh: 0%
[4]
  %Inh: 0%
[5]
  %Inh: 1%
[6]
  %Inh: 0%
[7]
  %Inh: 0%
[8]
  %Inh: 0%
[9]
  %Inh: 0%
[10]
  %Inh: 4%
[11]
  %Inh: 43%
[12]
  %Inh: 0%
[13]
  %Inh: 0%
[14]
  %Inh: 0%
[15]
  %Inh: 100%
[16]
  %Inh: 0%
[17]
  %Inh: 0%
[18]
  %Inh: 0%
[19]
  %Inh: 0%
[20]
  %Inh: 23%
